# Measured values from the supplement of paper PMC7411640.
# Where a name gives a salt, the structure may show the parent alone.
# Tested on: MDA-MB-468
# Experiment: phospho-S6 immunofluorescence (DAPI-normalised), per-plate z-score; higher = higher phospho-S6 signal (less pathway suppression)
# Conditions: 24 h
# Experimental: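 GPCR-targeted compound library (MedChemExpress HY-L006) tested on MDA-MB-468 PTEN-null TNBC cells in 384-well plates at 0.1, 1 or 10 uM, combined with vehicle, GDC0941 450 nM or lapatinib 1 uM, for 24 h. Phospho-S6 (S240/244) immunofluorescence normalised to DAPI and expressed as a per-plate z-score; values are the mean of biological triplicates.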
Compound,phospho-S6 immunofluorescence (z-score) (co-treatment: GDC0941 450 nM),phospho-S6 immunofluorescence (z-score) (co-treatment: lapatinib 1 uM),phospho-S6 immunofluorescence (z-score) (co-treatment: vehicle)
CCCc1c2oc(C(=O)O)cc(=O)c2cc2c(=O)cc(C(=O)O)n(CC)c12 [Nedocromil] (compound 10 µM),-0.69,-0.48,-1.01
CCCc1nc(C(C)(C)O)c(C(=O)OCc2oc(=O)oc2C)n1Cc1ccc(-c2ccccc2-c2nnn[nH]2)cc1 [Olmesartan (medoxomil)] (compound 10 µM),-0.4,-0.27,-0.03
CN1CCC(=C2c3ccccc3CC(=O)c3sccc32)CC1 [Ketotifen (fumarate)] (compound 10 µM),0.55,-0.44,0.26
CC[C@H](C)[C@H](NC(=O)[C@H](Cc1ccc(O)cc1)NC(=O)[C@@H]1CCCN1C(=O)[C@@H](NC(=O)[C@@H](N)CCCCN)[C@@H](C)CC)C(=O)N[C@@H](CC(C)C)C(=O)O [Neuromedin N] (compound 10 µM),0.27,-0.01,-0.38
CC(C)N(CC[C@H](c1ccccc1)c1cc(CO)ccc1O)C(C)C [(R)-5-Hydroxymethyl Tolterodine] (compound 10 µM),0.35,0.44,0.11
O=C(c1ccc(F)cc1)C1CCN(CCn2c(=O)[nH]c3ccccc3c2=O)CC1 [Ketanserin] (compound 10 µM),-0.64,-0.02,-0.85
OCCNC1CCCc2c1[nH]c1ccc(-c3ccccc3)cc21 (stereo not given) (compound 10 µM),-5.16,-8.66,-9.39
CCCCCN(CCCOC)C(=O)C(CCC(=O)O)NC(=O)c1ccc(Cl)c(Cl)c1 (stereo not given) [Loxiglumide] (compound 10 µM),0.5,0.64,0.51
C[C@H]1C[C@H]2[C@@H]3CCC4=CC(=O)C=C[C@]4(C)[C@@]3(F)[C@@H](O)C[C@]2(C)[C@@]1(O)C(=O)CO [Betamethasone] (compound 10 µM),-1.59,1.5,-0.96
CC(NCCc1ccc(O)cc1)C(O)c1ccc(O)cc1 (stereo not given) [Ritodrine (hydrochloride)] (compound 10 µM),-0.01,1.26,0.06
Cc1c(Cc2ccc3ccccc3n2)c2cc(F)ccc2n1CC(=O)O (compound 10 µM),0,0.39,0.58
CCCCc1oc2ccc(NS(C)(=O)=O)cc2c1C(=O)c1ccc(OCCCN(CCCC)CCCC)cc1 [Dronedarone] (compound 10 µM),-3.7,-8.99,-9.98
CNCCc1ccccn1 [Betahistine (dihydrochloride)] (compound 10 µM),-1.02,0.1,-0.72
C=CCN1CCc2nc(N)sc2CC1 (compound 10 µM),0.68,0.22,0.33
C[C@H](CCC(=O)O)[C@H]1CC[C@H]2[C@@H]3CC[C@@H]4C[C@H](O)CC[C@]4(C)[C@H]3C[C@H](O)[C@]12C [Deoxycholic acid] (compound 10 µM),0.02,0.6,-0.17
Clc1ccc(CCCOCCCN2CCCCC2)cc1 [Pitolisant (hydrochloride)] (compound 10 µM),0.75,-0.69,-0.12
O=C1NCC2(CCN(CCc3ccccc3)CC2)O1 [Fenspiride (Hydrochloride)] (compound 10 µM),0.59,0.67,1.01
CN1CCC(=C2c3ccccc3CCc3cccnc32)CC1 [Azatadine (dimaleate)] (compound 10 µM),0,0.29,-0.32
COc1cc(C(=O)NCc2ccc(OCCN(C)C)cc2)cc(OC)c1OC [Trimethobenzamide hydrochloride] (compound 10 µM),0.29,1.09,0.51
Cc1ccc(C(=O)Nc2ccc(S(=O)(=O)O)c3cc(S(=O)(=O)O)cc(S(=O)(=O)O)c23)cc1NC(=O)c1cccc(NC(=O)Nc2cccc(C(=O)Nc3cc(C(=O)Nc4ccc(S(=O)(=O)O)c5cc(S(=O)(=O)O)cc(S(=O)(=O)O)c45)ccc3C)c2)c1 [Suramin (sodium salt)] (compound 10 µM),0.54,1.39,-0.09
CC(=O)N[C@H](Cc1ccc2ccccc2c1)C(=O)N[C@H](Cc1ccc(Cl)cc1)C(=O)N[C@H](Cc1cccnc1)C(=O)N[C@@H](CO)C(=O)N(C)[C@@H](Cc1ccc(O)cc1)C(=O)N[C@H](CC(N)=O)C(=O)N[C@@H](CC(C)C)C(=O)N[C@@H](CCCCNC(C)C)C(=O)N1CCC[C@H]1C(=O)N[C@H](C)C(N)=O [Abarelix] (compound 10 µM),0.77,0.65,-0.38
CN(C)CCC(c1ccc(Br)cc1)c1ccccn1 (stereo not given) [Brompheniramine (maleate)] (compound 10 µM),0.58,-0.17,0.3
O=C(c1ccc(F)cc1)C1CCN(CCn2c(=O)[nH]c3ccccc3c2=O)CC1 [Ketanserin (tartrate)] (compound 10 µM),0.46,-0.54,0.68
CN1[C@@H]2CC[C@H]1C[C@@H](OC(=O)C(O)c1ccccc1)C2 (stereo not given in full) [Homatropine (Bromide)] (compound 10 µM),-0.26,0.08,0.37
Cc1nc(C#Cc2cccnc2)cs1 [MTEP (hydrochloride)] (compound 10 µM),-0.31,-0.65,-0.75
